PubChem BioAssay AID1259313 (Sanford-Burnham Center for Chemical Genomics, 2017)
Among all 340,000 compounds or so, about 8,500 (2.5%) were called active.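 The calls were made as follows: active = melting temperature shift of at least 10% of the positive control shift, at one fixed dose; inactive = the rest.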 What follows is part of a selection rich in actives, with near analogues and random picks from the rest.

System: Glutamate receptor ionotropic, NMDA 3A (GRIN3A) ligand-binding domain
Experiment: NR3A LBD thermal stabilization by compounds – biophysical, differential scanning fluorimetry, uHTS, primary screen (AID 1259313)
Conditions: at 25 µM, stronger effect = higher value, 0% = protein alone, 100% = glycine-bound protein

| SMILES | Tm shift relative to glycine control |
| --- | --- |
| CC1=C(C(=O)OC(C)(C)C)C(c2ccc(Br)cc2)NC(=O)N1CCCC(=O)O (configuration not stated) | 0.08% (inactive) |
| CC(=O)Nc1ccc(Nc2nc3c(S(=O)(=O)c4ccc(C)c(C)c4)nnn3c3ccccc23)cc1 | 14.7% (active) |
| Cc1ccc(C)c(C(=O)N2CCC(n3nccc3NC(=O)C3CC3)CC2)c1 | 0.44% (inactive) |
| O=C(CSc1nc(O)c(Cc2ccccc2)c(=O)[nH]1)Nc1nc2c(s1)CCCC2 | 0.31% (inactive) |
| Cc1cc(F)ccc1NC(=S)NCCc1ccccc1 | -1.3% (inactive) |
| COC(=O)Nc1ncc(CN2CCCCC2)s1 | 0.99% (inactive) |
| CCOCCOC(=O)C1=C(C)N(C)C(=O)NC1c1ccccc1F (configuration not stated) | -1.72% (inactive) |
| COc1ccccc1/C=N/N1CCN(Cc2ccccc2Cl)CC1 | 3.27% (inactive) |
| Nc1cccc(S(=O)(=O)Nc2ccc(SC(F)F)cc2)c1 | -8.52% (inactive) |
| COc1ccc(NC(=O)/C(N=Nc2cccc(S(=O)(=O)Nc3ccc(SC(F)F)cc3)c2)=C(\C)O)cc1 | 28% (active) |
| Cc1cc(C)cc(NC(=O)C(c2ccccc2)N2CCN(CC(=O)N3CCCC3)CC2)c1 (configuration not stated) | -1.19% (inactive) |
| CCOC(=O)C(C)Sc1nc2ccccc2c(=O)n1CC1CCCCC1 (configuration not stated) | 15.7% (active) |
| COc1ccc(S(=O)(=O)NCC(c2ccco2)N2CCOCC2)cc1 (configuration not stated) | 0.48% (inactive) |
| CC1CCN(C(=O)CN(c2ccc(Oc3ccccc3)cc2)S(C)(=O)=O)CC1 | 0.83% (inactive) |
| COc1ccc(-c2ccc(Nc3ccc(S(=O)(=O)N4CCCC4)cc3)nn2)cc1OC | 18.4% (active) |
| COc1ccc(CNC(=O)c2cc(=O)c3c(C)cc(C)cc3o2)cc1 | -0.39% (inactive) |
| NC(=O)C1CCN(CC(O)CSc2ccc(F)cc2)CC1 (configuration not stated) | -0.69% (inactive) |
| Cc1ccsc1C1C(C#N)=C(N)OC2=C1C(=O)CC(C)(C)C2 (configuration not stated) | -2.21% (inactive) |
| O=C(CSc1nc2ccccc2c(=O)[nH]1)Nc1nc(-c2ccc(Br)cc2)cs1 | 36.1% (active) |
| CC(C)(C)c1ccc(/C=C2\SC(=O)N=C2N)cc1 | -1.96% (inactive) |
| COc1cc2c(cc1OC)C(c1ccccc1Br)NC(=O)C2 (configuration not stated) | -0.95% (inactive) |
| COc1ccccc1NC(=O)c1cc(N2C(=O)C3C4CCC(C4)C3C2=O)ccc1Cl (configuration not stated) | -3.68% (inactive) |
| COc1ccc(NC(C(=O)Nc2cccc(C(C)=O)c2)c2ccccc2)cc1 (configuration not stated) | -15.9% (inactive) |
| CCOc1ccc(NC(=O)CN(C)C(=O)CSc2ccccc2)cc1OCC | -0.35% (inactive) |

| SMILES | Tm shift relative to glycine control |
| --- | --- |
| CC1CCCCC1NC(=O)Cn1cnc2c1c(=O)n(C)c(=O)n2C (configuration not stated) | -0.41% (inactive) |
| Cc1cc(C)c2nc(NC(=O)C3CCCO3)sc2c1 (configuration not stated) | -0.2% (inactive) |
| O=C(Cc1ccc(Cl)c(Cl)c1)Nc1ccc(SC(F)F)cc1 | 25.9% (active) |
| COc1ccc(C(CNC(=O)c2cccc(NS(=O)(=O)c3ccc(C)c(F)c3)c2)N2CCCC2)cc1 (configuration not stated) | -1.75% (inactive) |
| C=CCn1c(C)cc(C2=NNC(=NCC)SC2)c1C | -0.92% (inactive) |
| COc1ccccc1N(CC(=O)Nc1c(C)n(C)n(-c2ccccc2)c1=O)S(=O)(=O)c1ccccc1 | -1.61% (inactive) |
| CC(C)N1CCC(N2CCN(Cc3cccnc3)CC2CCO)CC1 (configuration not stated) | -1.29% (inactive) |
| O=C(NNC(=S)NC(=O)c1cn(-c2ccccc2)nc1-c1ccccc1)c1ccncc1 | -4.35% (inactive) |
| Cc1nn(Cc2ccccc2)c(C)c1CNC(=O)c1ccc(F)c(S(=O)(=O)N2CCOCC2)c1 | 0.42% (inactive) |
| O=C(NCc1csc(-c2cccs2)n1)C1CC1 | 0.25% (inactive) |
| Cc1ccccc1NC(=S)NNC(=O)c1cccc(Br)c1 | -6.22% (inactive) |
| Cc1ccc(-c2nnc(CN3CCN(C)CC3)o2)cc1 | 0.59% (inactive) |
| O=C(CN1C2CCC1CC(NC(=O)C1CC1)C2)NCc1ccccc1 (configuration not stated) | -0.34% (inactive) |
| CCOc1cc(/C=N/O)cc(Br)c1OC | 10.5% (active) |
| COCCN1C(=O)N(c2ccc(Cl)cc2)C(=O)C1CC(=O)Nc1cc(OC)cc(OC)c1 (configuration not stated) | 0.08% (inactive) |
| O=C(NN1C(=O)C2C3C=CC(O3)C2C1=O)c1ccccc1 (configuration not stated) | -2.22% (inactive) |
| CC(=O)[C@@]12O[C@@H]1C[C@H]1[C@@H]3CC[C@H]4C[C@@H](O)CC[C@]4(C)[C@H]3CC[C@@]12C | 0% (inactive) |
| CN(Cc1ccc(F)cc1Cl)S(=O)(=O)c1cccs1 | 1.26% (inactive) |
| CCC1SC2=NCCN2C1(O)c1ccc(Cl)cc1 (configuration not stated) | -1.83% (inactive) |
| O=C1c2ccccc2C(=O)C1C(=O)C1CC1 | 1.97% (inactive) |
| COc1ccc(C2NC(=O)N(C)C(C)=C2[N+](=O)[O-])cc1 (configuration not stated) | 0% (inactive) |
| CNC(=O)c1sc(Nc2ccc(OCc3ccccc3)cc2)nc1C | 33.7% (active) |
| COc1ccc(CCn2nnnc2C(c2ccccc2)N2CCN(C)CC2)cc1OC (configuration not stated) | 10.2% (active) |
